Source: PubChem BioAssay
The list is not random: actives were taken first. Their share in the collection is about 16%.
miR-21 reporter = qHTS Assay for Modulators of miRNAs and/orActivators of miR-21 | HeLa miR-21 FLuc reporter, luciferase, 48 h | Potency, µM (titrated, usually from 38.3 µM), for inactives: at the top dose activity change, positive = activation, hits mostly activators | 340,000 tested, under 10 active | AID 2288, 2010;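 note: % of control where 0% means no effect; miR-21 action dims this reporter so a rising signal means less miR-21 action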
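HeLa miR-21-FLuc reporter line, endogenous miR-21; 2000 cells/well in DMEM/10% FBS; compound titration up to ~40uM final, 48 h, 37 degree Celsius; luciferase detection reagent, 15 min lysis, CCD luminescence.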
uPA generation = qHTS for Inhibitors of Cell Surface uPA Generation. Potency, µM (titrated, usually from 38.3 µM), for the others: at the highest dose activity change, negative = inhibition, hits mostly inhibitors. hit rate 0.31% among 330,000. cell surface uPA generation assay, qHTS. AID 540303, 2011; active = well fitted inhibition curve with a large enough effect; inconclusive = small, poorly fitted or top-dose-only effect; inactive = no such curve, though single readings can be large or run the other way; tested in mouse RAW 264.7 cells; note: potency is the fitted concentration of half-maximal effect; % is set by controls: 0 for no effect and ±100 for the full control effect; nearly all actives have a fitted effect of over 55% in size
TDP1 cell CPT = qHTS for Inhibitors of human tyrosyl-DNA phosphodiesterase 1 (TDP1): qHTS in cells in presence of CPT. chicken DT40 Tdp1-/-;hTDP1 cells + 20 nM CPT, ATP luminescence, 48 h. Potency, µM (top dose mostly 46.2 µM), inactives show top-dose activity change, negative = growth inhibition, hits mostly inhibitors. hit rate 12% among 420,000. AID 686979, 2013; note: potency is the fitted concentration of half-maximal effect; % is set by controls: 0 for no effect and ±100 for the full control effect; nearly all actives have a fitted effect of over 55% in size
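Cell growth measured by CellTiter-Glo luminescence after a minimum 48 h, 37 C compound exposure with 20 nM CPT in Tdp1-knockout DT40 cells stably expressing hTDP1, seeded 400/well; qHTS titration format.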
TDP1 block = qHTS Assay for Inhibitors of Tyrosyl-DNA Phosphodiesterase (TDP1); Tyrosyl-DNA phosphodiesterase 1 (Homo sapiens), Q9NUW8; hit rate 0.28% among 350,000; recombinant TDP1, AlphaScreen DNA substrate cleavage; Potency, µM (doses to about 130 µM), for the others: at the top dose activity change, negative = inhibition, most hits filed as inhibitors; note: potency is the fitted concentration of half-maximal effect; % is set by controls: 0 for no effect and ±100 for the full control effect; nearly all actives have a fitted effect of over 40% in size
Target sequence (Q9NUW8 whole entry, looked up): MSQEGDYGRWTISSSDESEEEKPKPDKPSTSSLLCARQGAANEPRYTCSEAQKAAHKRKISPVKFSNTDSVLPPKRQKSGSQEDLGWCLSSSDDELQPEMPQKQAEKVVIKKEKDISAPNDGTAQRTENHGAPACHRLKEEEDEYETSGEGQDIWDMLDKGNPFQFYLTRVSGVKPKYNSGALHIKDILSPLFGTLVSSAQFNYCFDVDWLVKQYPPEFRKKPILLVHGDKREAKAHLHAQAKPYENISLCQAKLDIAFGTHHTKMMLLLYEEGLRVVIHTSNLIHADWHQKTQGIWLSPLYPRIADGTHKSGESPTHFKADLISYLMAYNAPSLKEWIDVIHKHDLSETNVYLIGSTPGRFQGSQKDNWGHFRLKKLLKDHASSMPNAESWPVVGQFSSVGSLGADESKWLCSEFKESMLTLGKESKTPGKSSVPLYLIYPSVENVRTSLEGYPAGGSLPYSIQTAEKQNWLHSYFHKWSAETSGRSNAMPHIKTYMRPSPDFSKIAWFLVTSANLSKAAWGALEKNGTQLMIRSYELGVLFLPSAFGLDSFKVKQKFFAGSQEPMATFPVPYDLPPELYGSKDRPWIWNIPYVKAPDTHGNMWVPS
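Signal: AlphaScreen proximity between streptavidin donor and anti-FITC acceptor beads on intact substrate. Reaction: Tdp1 1 nM, substrate 15 nM final, 5 min RT after 15 min compound preincubation.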
TDP1 cell noCPT = qHTS for Inhibitors of human tyrosyl-DNA phosphodiesterase 1 (TDP1): qHTS in cells in absence of CPT; DT40 Tdp1-/- hTDP1 cells, no CPT, ATP luminescence, 48 h; hit rate 15% among 420,000; Potency, µM (titrated, usually from 46.2 µM), for the others: at the top dose activity change, negative = growth inhibition, usual class: inhibitors; note: potency is the fitted concentration of half-maximal effect; % is set by controls: 0 for no effect and ±100 for the full control effect; nearly all actives have a fitted effect of over 55% in size
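Growth kinetics read by CellTiter-Glo luminescence after ≥48 hr at 37 °C. Cells: DT40 Tdp1-/- stably carrying human TDP1, 400 per well, compound exposure in the absence of CPT (DMSO vehicle).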
* = called active by the depositor; ? = inconclusive; . = no result given; [ ] = dose if it differs, or a comment. Unless noted, calls come from the whole dose curve; as a rule, active = well fitted curve in the direction sought with a large enough effect; inconclusive = small, poorly fitted or top-dose-only effect, or another doubt; inactive = no such curve, though single readings can be large; an effect the other way counts as inactive or inconclusive.

SMILES	miR-21 reporter	uPA generation	TDP1 cell CPT	TDP1 block	TDP1 cell noCPT
COc1cc2[nH]c(=S)n(C3CCN(Cc4ccccc4)CC3)c(=O)c2cc1OC	0%	4%	?	5%	18µM*
COc1cccc(CNC(=O)c2cc3ccc4cccnc4c3[nH]2)c1	3%	.	-21%	0%	-24%
Cc1cccc(C)c1NC(=O)C1(C)CCC(=O)N1C1CCN(Cc2ccccc2)CC1 (centres undefined)	.	.	4%	.	22%
COc1ccc(CC(=O)Nc2c(C(=O)Nc3ccc(F)cc3)oc3ccccc23)cc1OC	-48%	.	12µM*	12%	21µM*
COc1ccc(Nc2cc(Nc3cc(OC)c(OC)c(OC)c3)ncn2)cc1	-18%	6%	18µM*	.	21µM*
CCN(Cc1ccccc1)C(=O)c1cc2ccc3cccnc3c2[nH]1	18%	.	?	1%	18µM*
Cc1cc(C)cc(NC(=O)C(=O)NCc2ccccn2)c1	-11%	5%	-5%	3%	-5%
COc1ccc(CNC(=O)CN(c2ccccc2OC)S(=O)(=O)c2cccs2)cc1	.	3%	16µM*	1%	?
Cc1c(C(=O)N2CCCc3ccccc32)oc2ccc(S(=O)(=O)N3CCOCC3)cc12	4%	.	14µM*	2%	11µM*
COC(=O)c1ccc(Cl)cc1NC(=O)N(Cc1ccc(OC)cc1)C1CCN(C(C)=O)CC1	-7%	.	?	4%	7.3µM*
CCN(CC)c1ccc(/C=N/N2C(=O)c3ccccc3C2=O)c(O)c1	-3%	-5%	-14%	1%	-21%
COc1ccc(-c2nc3c(c(SCc4ccc(Br)cc4)n2)Cc2c(CO)cnc(C)c2O3)cc1	0%	.	?	3%	4.1µM*
COc1ccc(-c2noc(N3CCC(C(=O)NCCCN4CC(C)CC(C)C4)CC3)n2)cc1 (centres undefined)	4%	?	3.7µM*	3%	?
COc1ccc(-c2cc(C)no2)cc1S(=O)(=O)Nc1cccc(C)c1	17%	?	-9%	3%	-26%
Cc1nc2ccc(C(=O)OC(C)C(=O)c3c(C)[nH]c4ccccc34)cc2nc1C (centres undefined)	.	.	?	.	13µM*
COc1ccc2oc(-c3ccc(C)c(NC(=O)c4ccc(-c5ccccc5[N+](=O)[O-])o4)c3)nc2c1	-36%	.	18µM*	3%	9.2µM*
COc1ccc(CN2CCN(Cc3cccc(Oc4ccccc4)c3)CC2)c(OC)c1OC	-6%	-11%	?	.	?
CCc1cccc(NC(=O)C2CCCN2S(=O)(=O)c2ccccc2C(F)(F)F)c1 (centres undefined)	.	6%	?	-6%[0.505 µM]	21µM*
CCN(CC)C1CC(=O)N(c2cccc(C)c2)C1=O (centres undefined)	-4%	.	.	3%	.
CCc1ccc(CN(C)C(=O)c2cc(COc3cccc4cnccc34)on2)cc1	20%	?	9.2µM*	0%	6.5µM*
COCCN(Cc1ccccc1)C(=O)c1cccc(S(=O)(=O)N2CCN(Cc3ccccc3)CC2)c1	.	.	?	.	18µM*
CCCC/C=C/[C@H](c1ccccc1)[C@H](CO)Cc1cccnc1	.	7%	?	-1%	16µM*
Cc1ccc(C)c(N2CCN(C(=O)CN3C(=O)COc4ccc(S(=O)(=O)N5CCOCC5)cc43)CC2)c1	-3%	.	.	9%	.
COc1ccc(CCNC(=O)Nc2ccc([N+](=O)[O-])cc2)cc1OC	0%	1%	?	3%	?
CCN(CC)CCCN1C(=O)C2C(C(=O)Nc3ccc(C(C)C)cc3)C3C=CC2(O3)C1C(=O)NC1CCCCC1 (centres undefined)	0%	1%	-1%	9%	-13%
O=C(CCC1CCCN(Cc2ccc3c(c2)CCO3)C1)NCc1ccc(F)c(F)c1 (centres undefined)	4%	1%	-4%	-4%	-9%
COc1cccc(CNC(=O)CCC2CCCN(C(=O)c3cscn3)C2)c1 (centres undefined)	-3%	-4%	-8%	5%	-15%
N#Cc1c(NC(=O)C(=O)NCCCN2CCOCC2)sc2c1CCC2	-1%	-2%	-3%	4%	10%
CC1CCC(NC(=O)Cn2c(=O)oc3cc(S(=O)(=O)N4CCCC4)ccc32)CC1 (centres undefined)	8%	-7%	-12%	.	-21%
O=C(Nc1cc(S(=O)(=O)N2CCOCC2)ccc1N1CCCCC1)c1ccccc1	.	2%	?	3%	21µM*
